Experiments:
Test in all cases: PBM binding z-score (relative to random genomic background probes); higher = stronger binding; sequences stand for … in GC…GCGATTGACAGCGTAGAATGAAGG
[1] = tested on: RARb homodimer (NR concentration 270 nM)
Summary of the method: (§1)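 Custom Agilent 4×180K protein-binding microarrays carried double-stranded probes, each with a 34-nt variable region. These regions held direct-repeat seeds, single-nucleotide variants, half-site ablations and random human genomic background sequences. Ligand-free nuclear receptor dimers were incubated on the arrays for 1 h, antibodies against each partner (one per run) detected binding, and scanned fluorescence was regression-normalized. Binding z-scores take the random background probes as reference.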

[2] = tested on: RARg:RXRa (NR concentration 270 nM, RXRa partner concentration 90 nM)
Summary of the method: as §1

[3] = tested on: RARg homodimer (NR concentration 270 nM)
Summary of the method: as §1

[4] = tested on: RXRa DBDmut IVT, anti-RXR (DBD mutation: RXRa K156A/R161A, NR concentration 90 nM)
Summary of the method: as §1

[5] = tested on: RXRa homodimer (NR concentration 180 nM)
Summary of the method: as §1

[6] = tested on: THRa:RXRa (NR concentration 90 nM, RXRa partner concentration 90 nM)
Summary of the method: as §1

[7] = tested on: THRa homodimer (NR concentration 90 nM)
Summary of the method: as §1

[8] = tested on: VDR homodimer (NR concentration 270 nM)
Summary of the method: as §1

Sequence	PBM binding z-score [1]	PBM binding z-score [2]	PBM binding z-score [3]	PBM binding z-score [4]	PBM binding z-score [5]	PBM binding z-score [6]	PBM binding z-score [7]	PBM binding z-score [8]
CCTACTGGGCTAAGGTCATTGATCAGTCAAAGCA	3.59	4.14	3.51	1.83	4.07	3.95	4.04	2.94
TAGTCTAGGTCATTCAGGGGCCAGTATAGAAAGC	3.57	5.83	4.7	2.05	2.96	3.63	1.42	1.88
TCATATAGGTAATACAGGTGAAATTCGGCATCTA	0.536	0.764	0.496	1.51	1.34	1.04	0.421	0.0975
ACTCGCAGGCCAAGGGTCACTCAAGATTAGTCCG	3.81	4.36	3.98	1.03	3.97	2.95	0.204	0.901
AGATCGAGGGCAATGAGTTGATAGCACGGGTGGC	1.18	0.862	1.38	1.73	0.854	0.856	0.0154	2.44
ACTTACGGGTGAACGAGGTTATAGCACGCGTATA	1.2	1.47	0.987	0.294	2.06	2.39	0.511	1.01
AGGCAAAGTTCAGGACGAGGTAACGTAAAGCACG	3.36	4.68	5.16	2.98	3.23	3.87	1.95	2.35
ACTAGCAGGCCAAGTTTGGGTCACTCTAACAAAG	2.06	2.24	1.6	-0.0163	0.429	2.39	1.06	0.209
ACTAGCAGACCAAGTTTGGGTCACTCAAACAAAG	1.57	0.911	0.702	-0.0274	0.79	1.98	0.78	0.00842
CCTTACGGGTCACTGACAGTTTATAGCATTTGGA	3.2	5.31	4.77	2.11	5.48	2.74	0.505	1.42
TCTCTGAGGACACGAAGGTCAGAGCTTTCCAGAG	3.87	3.32	3.9	1.21	1.92	4.11	4.02	1.71
CCTTACGGGTCACTGACAGGTTATACCATTTGGA	3.56	5.73	4.84	1.64	5.54	2.85	0.447	1.41
CCTATTAGCTGACCATAAGGGCAACCGAAGCTCG	1.61	0.474	0.729	0.637	0.376	1.38	1.18	0.435
GTTACAGGGTCAGCTAGAGGCCAGAGTATGGAAA	3.54	6.82	5.21	1.4	4.47	3.11	0.599	1.01
ATATGTAGGTTACATCCGGGTCAGTCAGGCTATG	2.61	3.29	1.88	0.541	2.01	3.19	1.66	1.45
CTCGAAAGGACGTGCTCAGGTGAGTATACCAAAC	0.589	0.291	0.547	0.19	-0.118	1.17	0.542	-0.391
GCTAGCAGTCCATTTGGGTCACTCAATGACGGGC	1.54	0.428	0.586	0.506	0.617	1.82	0.507	0.912
ACAGACAGGTGAGTGAAGGTATCTCAGCTGGACG	-0.269	-0.0868	0.333	-0.121	0.228	-0.00206	-0.781	-0.981
CCTACTGGGCCAAGGTCAGTGATCAGTCAAAGCA	2.89	2.37	2.48	-0.721	1.4	2.31	1.15	0.568
ATCTCAAGGTAACCAAGTTCAGTGAATGCCGAAC	1.51	1.21	1.06	1.01	0.816	2.24	1.06	3.2
CAAACTAGGGCAAGGTCAAAGTCGGTTTGTGCCA	4.09	4.67	4.49	2.41	4.63	3.75	2.34	3.52
TCAGACAGGTGAAGGTAACTGAGGTACGCAGTCG	0.685	0.664	0.586	1.05	1.18	1.31	0.494	-0.194
TCTAGTTGATCAAAGGTCACACACTCGAAATGCG	4.89	6.54	5.95	2.21	7.03	4.22	2.08	2.79
GCAGACAGGTGAAACGCAGGTAACTCACGGTGGC	-0.171	0.892	0.295	-0.351	0.662	0.832	-0.7	-0.778
AGTCAGAGTTCACTAGGTAACGTAAGATTCAGCT	2.83	4.11	4.7	4.73	3.63	1.85	0.172	5.65
AGTCAAAGTTCAGGACGAGGTAACGTAGAGCACG	3.39	4.8	4.77	2.61	3.06	4.07	1.71	2.15
CCAGACAGGTGAGAAGATAACTCAGCCTCGATTA	-0.0712	0.21	0.586	0.0832	0.262	-0.0838	-0.477	-0.188
ACTAGTTGGTCAGCTGAGGTCTCACACAATTCGG	1.08	0.511	0.774	0.296	0.296	2.7	0.829	-0.0195
CCTAGTTGGGCAAGGTCACACACGCTATAGGTAC	3.9	4.2	3.87	1.51	4.41	3.79	3.23	2.77

Reference: the supplement of paper PMC6555819
